A selection: hits, their analogues and other compounds. The true share with any hit is near 27%.
sEH activator: soluble epoxide hydrolase (human) activation. P34913. purified human sEH enzymatic activity, activator screen. activation, % at 2 µM. 91,000 tested, 0.04% active. AID 717; in the data active = activation above about 37%
Target sequence (P34913 whole entry, looked up): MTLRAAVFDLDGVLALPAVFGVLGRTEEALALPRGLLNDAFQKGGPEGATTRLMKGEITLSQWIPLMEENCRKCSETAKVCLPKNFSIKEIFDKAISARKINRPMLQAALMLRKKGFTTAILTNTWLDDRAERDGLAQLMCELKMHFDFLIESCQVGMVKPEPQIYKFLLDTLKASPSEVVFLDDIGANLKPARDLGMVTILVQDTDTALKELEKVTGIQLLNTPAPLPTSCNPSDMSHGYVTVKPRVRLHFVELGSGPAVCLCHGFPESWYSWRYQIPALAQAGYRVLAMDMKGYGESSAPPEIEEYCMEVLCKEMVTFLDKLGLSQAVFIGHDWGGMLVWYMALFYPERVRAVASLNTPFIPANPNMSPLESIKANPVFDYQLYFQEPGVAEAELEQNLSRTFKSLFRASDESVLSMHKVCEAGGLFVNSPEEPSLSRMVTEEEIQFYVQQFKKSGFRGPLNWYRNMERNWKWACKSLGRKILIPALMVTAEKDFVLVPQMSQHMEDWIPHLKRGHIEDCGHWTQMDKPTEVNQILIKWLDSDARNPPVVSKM
CYP2C19 act: activators of human cytochrome P450 2C19; activation factor at 5 µM; AID 1025; recombinant CYP2C19, luciferin-H EGE luminescence; active compounds read high; 0 = fully inhibited enzyme, 1 = untreated enzyme; 96,000 tested, under 10 active;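 active = activation factor of at least 2 at 5 µM in the primary screen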;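 note: 0 = wells with 2.5 mM tranylcypromine and 1 = vehicle-only wells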
CYP2C9 activ: CYP2C9 (human) activation | recombinant CYP2C9, luciferin-H conversion, luminescence; active compounds read high; factor 1 = untreated enzyme, 0 = blocked | activation factor at 5 µM | 96,000 tested, 1.4% active;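 active = activation factor of 2 or more for CYP2C9 at a 5 µM dose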;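 note: 0 = sulfaphenazole-blocked wells and 1 = vehicle-only wells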
CYP2C9 inh: blocks human cytochrome P450 2C9. P11712. CYP2C9 Supersomes, luciferin-H conversion, luminescence. inhibition, % at 5 µM. 96,000 tested, 20% active. AID 777;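 active = blocking of liver enzyme CYP2C9 beyond about 50% at 5 µM, limit read from the data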
sEH inhibitor: soluble epoxide hydrolase (human) inhibition. P34913. recombinant human sEH enzymatic activity assay. inhibition, % at 2 µM. 91,000 tested, 0.34% active. AID 707; in the data active = inhibition above about 80%
CYP2C19 inh: blocks human cytochrome P450 2C19; P33261; 96,000 tested, 21% active; inhibition, % at 5 µM; CYP2C19 Supersomes, luciferin-H EGE luminescence, 30 min;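 active = CYP2C19 inhibition above a set limit at 5 µM in the primary screen, cut at about 50% in these data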;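 note: plate controls were negative control wells for no effect and 2.5 mM tranylcypromine positive control for full effect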
Numbers without * were called inactive; . = no result given.

SMILES | sEH activator | CYP2C19 act | CYP2C9 activ | CYP2C9 inh | sEH inhibitor | CYP2C19 inh
CC(C)CC(=O)Nc1ccc(OCC(=O)O)cc1 | . | 1.1 | 1.1 | -8 | . | -9
Cc1nnc(Nc2ccc(C(=O)N3CCOCC3)cc2)c2ccccc12 | 7 | 0.9 | 0.6 | 41 | -6 | 12
CCCc1nc2ccccc2c(C(=O)O)c1CC | -12 | 1 | 1 | 1 | 15 | 2
CCC(CC)c1nnc(NC(=O)Oc2ccccc2)s1 | -4 | 0.9 | 0.4 | 56* | 6 | 5
O=c1c(C=NCCCn2ccnc2)c(-c2ccccc2)[nH]n1-c1nc2ccccc2s1 | -8 | 0.1 | 0 | 98* | 11 | 92*
CC1CCCC2(C1)NC(=S)c1c(sc3c1CCCC3)N2 (configuration not stated) | -8 | 0.8 | 0.9 | 5 | 9 | 20
COC(=O)Cn1c(=NC(=O)CSC(C)=O)sc2ccccc21 | . | 1.1 | 0.5 | 50 | . | -5
CC(C)C12CN3CC(C(C)C)(CN(C1)C3c1ccccc1)C2O (configuration not stated) | 39* | 1.1 | 1 | -4 | -40 | -11
CCc1cc(=O)oc2cc(OCC(N)=O)c(Cl)cc12 | -3 | 1 | 1.1 | -6 | 3 | -4
O=C(CNC(=O)c1ccc(Cl)cc1)NCCCn1ccnc1 | -8 | 0.1 | 0.2 | 79* | 9 | 85*
Cc1cc(NO)nc(-c2ccc(Br)cc2)n1 | . | 0.6 | 0.8 | 22 | . | 40
COC(=O)c1sc(NC(=O)C2CCCCC2C(=O)O)c(C(=O)OC)c1C (configuration not stated) | . | 1.1 | 0.1 | 93* | . | -5
C=CCNc1nnc(SC2CC(=O)N(c3ccc(OC)cc3)C2=O)s1 (configuration not stated) | 11 | 0.7 | 1 | -3 | -13 | 35
Cc1cc(=O)[nH]c(SCC(=O)c2c(N)n(C)c(=O)n(C)c2=O)n1 | 3 | 1.2 | 1.1 | -7 | -5 | -19
O=C(CN1CCN(C(=O)c2ccccc2)CC1)Nc1ccc(Br)cn1 | -15 | 1 | 1.1 | -9 | 16 | 3
N#Cc1nc(-c2ccc(Cl)cc2)oc1N1CCCCC1 | -4 | 0.8 | 0.7 | 31 | 3 | 17
Cc1[nH]c2ccc(C(=O)O)cc2c1C | 23 | 0 | 0.8 | 19 | -30 | 99*
O=C(NCCSc1ccccc1)c1ccccc1 | -21 | 0.2 | 0.5 | 45 | 21 | 84*
Cc1c(C(=O)NCC2CCCO2)oc2ccc(S(=O)(=O)N3CC(C)CC(C)C3)cc12 (configuration not stated) | 4 | 0.7 | 0.4 | 59* | -2 | 34
CCOc1c(OC)cccc1C1CC(=O)Nc2cc(OC)c(OC)cc21 (configuration not stated) | 10 | . | . | . | -10 | .
O=C(c1ccccc1)c1ccc(N2CCCC2)cc1 | . | 0.7 | 1.1 | -6 | . | 33
Cc1ccc2c(c1)N(CC(=O)NCc1cccs1)C(=O)CO2 | . | 0.3 | 1.2 | -18 | . | 68*
O=C(NCc1ccco1)c1ccc(Cn2c(=O)c3ccccc3n(Cc3cccc(F)c3)c2=O)cc1 | -12 | 0.2 | 0.4 | 61* | 10 | 80*
CCSC1(SCC)N=C(N)C2(C#N)C(c3ccc(F)cc3)C12C#N (configuration not stated) | 13 | 0.4 | 0.4 | 58* | -9 | 62*
CCn1cnc2sc(C(=O)N3CCN(c4ccc(OC)cc4)CC3)c(C)c2c1=O | 19 | 0.8 | 0.4 | 57* | -18 | 24
OCC#Cc1cnc2ccccc2c1 | -1 | 0.7 | 0.8 | 15 | 1 | 27
COc1cc(-c2nnc(SCc3c(F)cccc3Cl)o2)cc(OC)c1OC | 15 | 0.6 | 0.4 | 58* | -14 | 40
O=C(CCCC(=O)N1CCN(c2ccccc2F)CC1)N1CCN(c2ccccc2F)CC1 | -1 | 0.9 | 0.8 | 16 | -1 | 8
Cc1cc(NC(=O)CCC(=O)N(Cc2ccco2)C2(C(=O)NC3CCCCC3)CCN(C)CC2)no1 | -4 | 0.3 | 0.9 | 11 | 3 | 74*
O=C(c1ccncc1)c1ccc(Br)cc1 | 0 | 0.5 | 0.4 | 62* | 2 | 45

Screening data deposited in PubChem by several laboratories.
